# Structures can show the parent of a compound that is named as a salt.
# How the values were obtained:
# Experiment in all cases: Euclidean distance of Cell Painting phenotypic profile (signed KS, 77 features) to DMSO centroid (dimensionless distance); higher = stronger phenotypic change vs DMSO (phenoactivity)
# Settings in all cases: 48 h; 5 or 10 uM (library dependent)
# 786-O = test system: 786-O
# Summary of the method: (§1)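 Phenoactivity is computed as Euclidean distance to the median vehicle profile. The profiles, drawn from 77 Harmony features scored as signed Kolmogorov-Smirnov statistics versus same-plate vehicle wells, were corrected for plate position, correlation-weighted and replicate-averaged at the top dose. Stained cells were imaged confocally at 20X (9 fields/well) after 48 h with library compounds at 10 or 5 uM, 0.1% DMSO final, in five cancer lines and a healthy fibroblast line.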
# A549 = test system: A549
# Summary of the method: as §1
# DU145 = test system: DU145
# Summary of the method: as §1
# FB = test system: FB
# Summary of the method: as §1
# HEPG2 = test system: HEPG2
# Summary of the method: as §1
# OVCAR4 = test system: OVCAR4
# Summary of the method: as §1
Structure (SMILES),Euclidean distance (786-O),Euclidean distance (A549),Euclidean distance (DU145),Euclidean distance (FB),Euclidean distance (HEPG2),Euclidean distance (OVCAR4)
COc1cc(OC)c(OC)cc1C=O [Asaraldehyde],1.25,0.833,0.776,1.31,1.73,1.06
C[C@]12CC[C@@H](O)C[C@@H]1CC[C@@H]1[C@@H]2CC[C@]2(C)C(=O)CC[C@@H]12 [Androsterone],1.51,0.773,1.2,1.28,0.665,1.07
Fc1cc(F)c2c(c1)[C@H]1C=CC[C@H]1C(c1cccnc1)N2 (some centres undefined) [Golgicide A],0.733,0.432,0.82,1.04,0.802,0.985
O=c1ccc2cc(O[C@@H]3O[C@H](CO)[C@@H](O)[C@H](O)[C@H]3O)c(O)cc2o1 [Esculin],0.808,0.729,0.922,0.993,0.624,1.29
C[C@]12CC[C@@H]3c4ccc(OC(=O)N(CCCl)CCCl)cc4CC[C@H]3[C@@H]1CC[C@@H]2OP(=O)(O)O [Estramustine phosphate sodium],1.21,0.586,0.548,0.917,0.766,0.779
CN1[C@@H]2CC[C@H]1C[C@@H](OC(=O)C(CO)c1ccccc1)C2 (some centres undefined) [Atropine],0.688,1.55,1.19,1,2.2,1.89
CCNC1(c2cccs2)CCCCC1=O (centres undefined) [Tiletamine Hydrochloride],1.22,1.39,1.26,1.39,0.678,1.75
Nc1ccncc1 [4-Aminopyridine],1.38,0.626,0.961,0.938,0.429,0.946
C=CCC(C(=O)NC(N)=O)C(C)C (centres undefined) [Apronal],1.22,0.684,1.07,0.907,0.938,1.09
O=c1c2ccccc2[se]n1-c1ccccc1 [Ebselen],1.37,1.48,1.01,1.16,0.769,1.42
COC(=O)C[C@](O)(CCC(C)(C)O)C(=O)O[C@@H]1C(OC)=C[C@]23CCCN2CCc2cc4c(cc2[C@H]13)OCO4 [Harringtonine],3.42,3.22,4.37,3.78,3.46,3.73
CC[C@@]1(O)C[C@H](O[C@H]2C[C@H](N(C)C)[C@H](O)[C@H](C)O2)c2c(cc3c(c2O)C(=O)c2c(O)cccc2C3=O)[C@H]1C(=O)OC [Aclacinomycin],2.61,3.27,3.54,3.61,3.76,3.12
NCC1(CC(=O)O)CCCCC1 [Gabapentin HCl],0.807,0.703,0.806,0.665,0.483,0.892
CN1CCN(c2nc3ccccc3nc2Cl)CC1,0.803,1.25,1.04,0.897,0.638,1.52
Oc1cc(Cl)ccc1Oc1ccc(Cl)cc1Cl [Triclosan],0.695,0.668,0.877,1.15,0.546,1.07
CC(=O)NC1CCSC1=O (centres undefined) [Citiolone],1.19,0.873,0.825,1.06,0.461,1.71
C=CC1CN2CCC1CC2C(O)c1ccnc2ccccc12 (centres undefined),1.34,0.884,1.11,0.875,0.638,1.13
CCCN1C[C@H](CSC)C[C@@H]2c3cccc4[nH]cc(c34)C[C@H]21 [Pergolide mesylate],0.662,0.713,1.01,0.92,2.27,1.02
C[C@]12CC[C@H](O)CC1=CC[C@@H]1[C@@H]2CC[C@]2(C)C(=O)CC[C@@H]12 [Dehydroepiandrosterone (DHEA)],0.908,0.827,1.46,1.11,1.12,1.16
Cc1ccc(/N=C/N(C)/C=N/c2ccc(C)cc2C)c(C)c1 [Amitraz],0.966,0.885,0.902,0.718,0.47,0.684
CN1[C@@H]2CC(O)C[C@H]1[C@@H]1O[C@@H]12 (some centres undefined) [Scopine HCl],0.344,0.885,0.479,0.66,0.893,0.714
NCCc1c[nH]c2ccc(O)cc12 [Serotonin HCl],1.02,0.797,1.01,1.12,0.38,1.71
CN1C(=O)COc2c(C(=O)NC3CN4CCC3CC4)cc(Cl)cc21 (centres undefined) [Azasetron HCl],0.735,0.632,0.582,0.666,0.533,0.74
C[C@@H]1O[C@@H](O[C@H]2C[C@@H](O)[C@]3(CO)[C@H]4[C@H](O)C[C@]5(C)[C@@H](C6=CC(=O)OC6)CC[C@]5(O)[C@@H]4CC[C@]3(O)C2)[C@H](O)[C@H](O)[C@H]1O [Ouabain],6.72,6.03,6.56,4.56,3.34,7.06
CCc1c(C(=O)C(N)=O)c2c(OCC(=O)O)cccc2n1Cc1ccccc1,0.933,1.14,1.33,0.633,0.812,0.982

Structure (SMILES),Euclidean distance (786-O),Euclidean distance (A549),Euclidean distance (DU145),Euclidean distance (FB),Euclidean distance (HEPG2),Euclidean distance (OVCAR4)
C[N+](C)(C)CCCCCCCCCC[N+](C)(C)C [Decamethonium Bromide],0.57,0.939,0.691,0.466,0.483,1.05
Oc1cccc2cccnc12 [8-Hydroxyquinoline],4.55,1.4,2.11,6.09,1.99,1.56
COC1=C[C@@H]2[C@@H]3Cc4ccc(OC)c(O)c4[C@]2(CCN3C)CC1=O [Sinomenine hydrochloride],0.472,0.883,1.1,1.15,0.751,0.824
CCC1=C[C@H]2CN3CCc4c([nH]c5ccccc45)[C@](C(=O)OC)(C2)[C@H]13 [Catharanthine],1.45,1.4,0.692,1.02,0.581,1.41
N=C(N)NN [Aminoguanidine hydrochloride],0.96,1.11,0.602,0.888,0.598,0.998
CC(C)OC(=O)[C@H](C)N[P@](=O)(CO[C@H](C)Cn1cnc2c(N)ncnc21)Oc1ccccc1 [Tenofovir Alafenamide (GS-7340)],1.71,1.16,1.44,1.85,2.92,1.58
COc1cc2c(c(OC)c1OC)-c1ccc(OC)c(=O)cc1[C@@H](NC(C)=O)CC2 [Colchicine],3.12,3.04,4.54,2.88,3.8,3.18
CCOC(=O)c1cncn1[C@H](C)c1ccccc1 [Etomidate],2.62,1.77,2.36,2.6,1.08,1.9
O=C(Oc1ccc([N+](=O)[O-])cc1)N1CCC(C(O)(c2ccc3c(c2)OCO3)c2ccc3c(c2)OCO3)CC1,1.24,1.34,1.4,1.86,1.15,1.12
NCC(O)c1ccc(O)cc1 (centres undefined) [(+.-)-Octopamine HCl],1.71,0.639,0.896,0.934,0.45,1.03
CN(C)NC(=O)CCC(=O)O [Daminozide],0.626,0.507,0.706,0.873,0.742,1.16
O=[N+]([O-])c1ncc[nH]1 [Azomycin],1.03,1.17,1.36,1.09,1.54,0.81
c1ccc2c(c1)Nc1ccccc1S2 [Phenothiazine],0.657,0.876,0.829,1.1,1.4,0.881
CC(Cc1ccc(O)cc1)NCC(O)c1cc(O)cc(O)c1 (centres undefined) [Fenoterol hydrobromide],0.772,0.319,0.524,0.734,0.461,0.781
O=P1(N(CCCl)CCCl)NCCCO1 (centres undefined) [Cyclophosphamide Monohydrate],1.18,0.863,1.62,0.969,2.05,1.07
Cc1ccccc1-n1c(Cn2ncc3c(N)ncnc32)nc2cccc(C)c2c1=O,0.868,0.946,1.12,0.901,2.23,1.03
Cc1cccc(C)c1NC(=O)CN1CCCC1=O [Nefiracetam],1.15,0.499,–,0.708,1.11,1.2
O=C(CC1NCCCC1O)Cn1cnc2cc(Br)c(Cl)cc2c1=O (centres undefined) [Halofuginone],3.67,3.22,–,3.62,3.81,3.65
CC(C)=CCOc1c2occc2cc2ccc(=O)oc12 [Imperatorin],1.11,0.594,0.803,0.939,0.503,1.32
CCCCCCCCC(=O)NCc1ccc(O)c(OC)c1 [Nonivamide],1.37,0.987,–,0.925,0.607,1.31
CN1CCC(C(=O)c2cccc(NC(=O)c3c(F)cc(F)cc3F)n2)CC1 [Lasmiditan succinate],1.46,0.669,1.83,0.918,0.782,1.39
O=C(O)c1nn(Cc2ccc(Cl)cc2Cl)c2ccccc12 [Lonidamine],0.877,1.12,–,1.09,0.957,1.52
C=CC[C@]1(O)CC[C@H]2[C@@H]3CCC4=CC(=O)CCC4=C3C=C[C@@]21C [Altrenogest],1.11,2.59,–,1.16,0.983,1.02
N#C[C@H](O[C@@H]1O[C@H](C(=O)O)[C@@H](O)[C@H](O)[C@H]1O)c1ccccc1 [Laetrile],0.989,0.766,–,0.899,0.702,1.45
C[S+]([O-])CCCCN=C=S (centres undefined) [sulforaphane],1.73,1.68,1.89,2.33,2.6,1.58

# Reference: the supplement of paper PMC10127200
